Screening data (PubChem BioAssay)
Vif imaging – HIV Vif self-association inhibitors, primary screen, imaging, HEK293T, single point; inhibition, % at 7.49 µM; AID 602346, 2012; 340,000 tested, 0.35% active; HEK293T cells, Vif self-association by quenched fluorescence, 24 h; in the data active means inhibition above about 50%, passing the limit was not always enough
Pemphigus Ab inh – inhibitors of pemphigus antibody binding to DSG3, primary screen, biochemical, bead-based, flow cytometry, scFv-GFP | Desmoglein-3 (Homo sapiens), P32926 | 310,000 tested, 0.48% active | AID 588358, 2011 | binding (percent of control), % at 10 µM | DSG3-coupled beads, scFv-anti-DSG3-GFP binding; stronger effect = lower value;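 active means binding more than 3 SD below its plate's average and above zero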;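 further: hits lower antibody fragment binding to DSG3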
Glyco luc inh – increase of ERlucT glycosylation luciferase signal, primary screen, N-linked glycosylation inhibitor project, D54 ERlucT cells, luminescence, set 2; D54 ERlucT glycosylation luciferase reporter, 24 h; percent of 100 nM tunicamycin response; AID 588692, 2011; 360,000 tested, 0.23% active; reporter increase, % at 12.5 µM;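 active means mean luciferase reporter signal, scaled so untreated is 0 and the glycosylation-blocking control 100, at or above a set limit in every replicate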;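 further: luciferase carries N-glycosylation sites so blocking glycosylation raises the light; 0% = median of neutral control wells and 100% = median of 100 nM tunicamycin wells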
NSD2 inh – NSD2 histone methyltransferase inhibitors, primary screen, biochemical, AlphaScreen, single concentration, set 2 | inhibition, % at 12.5 µM | Histone-lysine N-methyltransferase NSD2 (Homo sapiens), O96028 | NSD2 peptide methylation, 120 min | 310,000 tested, 0.54% active | AID 743445, 2014
ATG4B inh – ATG4B protease inhibitors, primary screen, biochemical, fluorescence, uHTS. Cysteine protease ATG4B (Homo sapiens), Q9Y4P1. ATG4B cleavage of LC3-PLA2, NBD-HPC fluorescence, 1 h. inhibition, % at 8.33 µM. 340,000 tested, 0.51% active; in the data active means inhibition above about 40%
Target sequence (Q9Y4P1 whole entry, looked up): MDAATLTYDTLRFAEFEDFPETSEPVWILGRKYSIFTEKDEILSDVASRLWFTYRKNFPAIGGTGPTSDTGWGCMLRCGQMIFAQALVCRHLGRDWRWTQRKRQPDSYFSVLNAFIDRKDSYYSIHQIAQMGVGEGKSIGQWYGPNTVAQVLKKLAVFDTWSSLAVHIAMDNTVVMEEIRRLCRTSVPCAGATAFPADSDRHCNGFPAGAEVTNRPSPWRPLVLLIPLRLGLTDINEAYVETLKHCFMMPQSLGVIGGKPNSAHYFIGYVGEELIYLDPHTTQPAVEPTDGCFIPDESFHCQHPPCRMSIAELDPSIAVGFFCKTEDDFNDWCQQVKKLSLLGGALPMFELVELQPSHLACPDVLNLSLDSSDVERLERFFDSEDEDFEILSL
CaV13 ICDI inh – Disruptors of the CACNA1D IQ motif to Ca2+-dependent inactivation inhibitor domain association, primary screening, Förster resonance energy transfer in intact living … | HEK cells, CFP/YFP FRET ICDI-IQ, plate reader, 10 min; percent FRET-ratio fall versus neutral wells | inhibition, % at 12.3 µM | 340,000 tested, 0.098% active | AID 743397;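 active means mean replicate inhibition of at least 30% and at least 1% of replicates passing that level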;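 further: 0% = median of the neutral control wells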
ATG4B confirm – ATG4B protease inhibitors, retest, confirmation, biochemical, fluorescence, single concentration | shares compounds with ATG4B inh | ATG4B protease fluorescent substrate cleavage assay | inhibition, % at 8.33 µM | 320 tested, 92% active | AID 504757, 2011; in the data active means inhibition above about 39%
PLA2 ctr – PLA2 enzyme inhibition, counter-screen for ATG4B inhibitor project, biochemical, single concentration, uHTS hits; shares compounds with ATG4B inh; inhibition, % at 8.33 µM; purified PLA2, NBD-C6-HPC fluorescence, 45 min; 1,600 tested, 66% active; AID 588402, 2011
Target sequence (P04054 whole entry, looked up): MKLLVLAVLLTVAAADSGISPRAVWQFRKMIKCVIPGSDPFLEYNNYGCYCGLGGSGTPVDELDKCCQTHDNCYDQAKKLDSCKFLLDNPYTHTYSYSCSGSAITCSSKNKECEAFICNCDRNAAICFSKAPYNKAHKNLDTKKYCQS
Starred values were filed as active, the others as inactive. Most compounds without a hit are left out; they make up all but 1.9% or so of the library. Unless noted, no stated cut-off is given here; in the data, active means inhibition above about 50%; inactive means the rest.

Screening Fc1ccc(/C=N/n2cnn(Cc3ccccc3Cl)c2=S)cc1 returned Vif imaging 1, Pemphigus Ab inh 106, Glyco luc inh 0, NSD2 inh -3, ATG4B inh 10 and CaV13 ICDI inh 5.
`CCOC(=O)Nc1ccc2c(c1)N(C(=O)OCCN(C)C)c1ccccc1CC2` gave Vif imaging 19, Pemphigus Ab inh 110, Glyco luc inh -2, ATG4B inh -1 and CaV13 ICDI inh 5.
O=C(NC(Cc1ccccc1)C(=O)NC(Cc1ccccc1)C(=O)O)c1ccccc1 (stereo not drawn) was read as Vif imaging 27, Pemphigus Ab inh 101, Glyco luc inh 1, NSD2 inh -3, ATG4B inh 3 and CaV13 ICDI inh -4.
CC1CCCN(C(=O)c2ccc(COc3ccccc3Br)cc2)C1 (stereo not drawn) was read as Pemphigus Ab inh 102, Glyco luc inh 8, NSD2 inh -2, ATG4B inh 61*, CaV13 ICDI inh -5 and PLA2 ctr 69*.
Screening CN(C(=O)c1cccc(NC(=O)Cc2ccc(NC(=O)C3CCN(C(=O)c4ccccc4)CC3)cc2)c1)C1CCCC1 returned Vif imaging 1, Pemphigus Ab inh 105, Glyco luc inh -2, ATG4B inh -11 and CaV13 ICDI inh -5.
Screening CN(c1ccccc1)c1ccc(/C=C(\CCC(=O)O)c2nc3ccccc3s2)cc1[N+](=O)[O-] returned Vif imaging -4, Pemphigus Ab inh 99, Glyco luc inh 2, NSD2 inh 23, ATG4B inh 46*, CaV13 ICDI inh -16, ATG4B confirm 70* and PLA2 ctr 41.
For Cc1nc(N2CCCCCC2)c2ccccc2n1 the results were Vif imaging -9, Pemphigus Ab inh 144, Glyco luc inh -2, NSD2 inh 3, ATG4B inh 0 and CaV13 ICDI inh -23.
Screening CC12CCC(C(=O)N(Cc3ccccc3)Cc3ccccc3)(OC1=O)C2(C)C (stereo not drawn) returned Vif imaging 8, Pemphigus Ab inh 117, Glyco luc inh -1, NSD2 inh -3, ATG4B inh 7 and CaV13 ICDI inh -6.
For O=C(c1ccoc1)N1CCCC(N2CCN(c3ccc(F)cc3)CC2)C1 (stereo not drawn) the results were Vif imaging 2, Pemphigus Ab inh 109, Glyco luc inh 1, NSD2 inh 5, ATG4B inh 3 and CaV13 ICDI inh -5.
For Clc1ccc2c(N/N=C/c3ccccc3Br)ccnc2c1 the results were Vif imaging -2, Pemphigus Ab inh 133, Glyco luc inh -4, NSD2 inh -5, ATG4B inh 48*, CaV13 ICDI inh -4, ATG4B confirm 56* and PLA2 ctr 27.
Screening Cc1cccc(C)c1-n1cccc1/C=C1/C(=N)N2C(=NC1=O)SN=C2S(C)(=O)=O returned Vif imaging 3, Pemphigus Ab inh 105, Glyco luc inh 0, ATG4B inh 89*, CaV13 ICDI inh -10 and PLA2 ctr 90*.
Screening CC1CCCCC1NC(=O)COC(=O)c1c2c(nc3ccccc13)/C(=C/c1ccco1)CC2 (stereo not drawn) returned Vif imaging -8, Pemphigus Ab inh 77*, Glyco luc inh 3, NSD2 inh 3, ATG4B inh 53*, CaV13 ICDI inh -12, ATG4B confirm 75* and PLA2 ctr 45.
Cc1ccccc1CNS(=O)(=O)c1c(C)[nH]c(C)c1C(=O)N1CCCCC1 was read as Vif imaging 2, Pemphigus Ab inh 110, Glyco luc inh 1, NSD2 inh 2, ATG4B inh 17 and CaV13 ICDI inh -7.
For CC[C@H](CO)Oc1cc(NCc2ccc(Cl)c(Cl)c2)c2ncn(C(C)C)c2c1 the results were Vif imaging 7, Pemphigus Ab inh 108, Glyco luc inh -1, ATG4B inh 17 and CaV13 ICDI inh -11.
`Cc1nc(NC(=O)c2ccccc2)sc1-c1csc(NCc2ccco2)n1` gave Vif imaging 0, Pemphigus Ab inh 89, Glyco luc inh -5, ATG4B inh 41* and PLA2 ctr 67*.
Screening CC(=O)c1cccc(NC(=O)N2C3CCC2CC(O)(c2cccnc2)C3)c1 (stereo not drawn) returned Vif imaging -9, Pemphigus Ab inh 108, Glyco luc inh 2, NSD2 inh -4, ATG4B inh -10 and CaV13 ICDI inh -2.
O=C(Nc1cccc([N+](=O)[O-])c1)C1C2CC/C=C\CCC21 (stereo not drawn) was read as Vif imaging -6, Pemphigus Ab inh 93, Glyco luc inh -4, NSD2 inh 1, ATG4B inh 54*, CaV13 ICDI inh -4 and PLA2 ctr 66*.
Screening CCCCOC(=O)C[N+](C)(C)CCOC1CC2CCC1(C)C2(C)C (stereo not drawn) returned Vif imaging -4, Pemphigus Ab inh 96, Glyco luc inh 3, NSD2 inh -1, ATG4B inh 6 and CaV13 ICDI inh 1.
For O=C(O)C1C2CCC(C2)C1C(=O)Nc1cccc([N+](=O)[O-])c1 (stereo not drawn) the results were Vif imaging -8, Pemphigus Ab inh 92, Glyco luc inh 0, NSD2 inh -2, ATG4B inh 1 and CaV13 ICDI inh -21.
`O=C(NNc1ccc(C2CCCCC2)cc1)C(O)(c1ccccc1)c1cccs1` (stereo not drawn) gave Vif imaging 11, Pemphigus Ab inh 100, Glyco luc inh -2, NSD2 inh -1, ATG4B inh 67*, CaV13 ICDI inh -7 and PLA2 ctr 70*.
Screening O=C(NCc1cccc(C(F)(F)F)c1)N1CCN(C(=O)c2ccccc2)CC1 returned Vif imaging -3, Pemphigus Ab inh 91, Glyco luc inh 2, NSD2 inh -4, ATG4B inh 56*, CaV13 ICDI inh -7 and PLA2 ctr 61*.
For Cc1ccc(NC(=O)C2=CC(c3cccs3)=NS(=O)(=O)N2C)cc1 the results were Vif imaging -8, Pemphigus Ab inh 107, Glyco luc inh -5, ATG4B inh 0 and CaV13 ICDI inh -4.
